Laboratory results as given in a collection of fitness landscapes (doi:10.1126/science.1257360).
Over roughly 140,000 sequences, “enrichment ratio after two sorts for PhoP signalling” has its median near 0; the highest 2% begin near 11. Shown is part of a subset that was picked to be rich in the highest values.

B1: PhoQ; a variant is named by its letters at X, in order, P23837 (parent)
chain: MKKLLRLFFPLSLRVRFLLATAAVVLVLSLAYGMVALIGYSVSFDKTTFRLLRGESNLFYTLAKWENNKLHVELPENIDKQSPTMTLIYDENGQLLWAQRDVPWLMKMIQPDWLKSNGFHEIEADVNDTSLLLSGDHSIQQQLQEVREDDDDAEMTHSVAVNVYPATSRMPKLTIVVVDTIPVELKSSYMVWSWFIYVLSANLLLVIPLLWVAAWWSLRPIEALAKEVRELEEHNRELLNPATTRELTSLVRNLNRLLKSERERYDKYRTTLTDLTHSLKTPLXXLQXXLRSLRSEKMSVSDAEPVMLEQISRISQQIGYYLHRASMRGGTLLSRELHPVAPLLDNLTSALNKVYQRKGVNISLDISPEISFVGEQNDFVEVMGNVLDNACKYCLEFVEISARQTDEHLYIVVEDDGPGIPLSKREVIFDRGQRVDTLRPGQGVGLAVAREITEQYEGKIVAGESMLGGARMEVIFGRQHSAPKDE

Variants of: B1
Assay: enrichment ratio after two sorts for PhoP signalling (ratio (wild type AVST 3.29)); higher = more functional
Conditions: with PhoP (E. coli)

Variant | enrichment ratio
IKGI | ≤ 0.25
DLMM | ≤ 0.25
RFVW | ≤ 0.25
QQLG | 2.01
LTCG | ≤ 0.25
ITCV | ≤ 0.25
ITCT | ≤ 0.25
TTCG | 30.3
TTCT | 12.8
ITCS | ≤ 0.25
YTCS | ≤ 0.25
YTCT | ≤ 0.25
TTCV | 17.3
YTCV | ≤ 0.25
YTCG | ≤ 0.25
TTCS | 18.7
ATPS | ≤ 0.25
KDFS | ≤ 0.25
PMMQ | ≤ 0.25
YYTW | ≤ 0.25
RVTP | ≤ 0.25

Variant | enrichment ratio
FDKV | ≤ 0.25
TTCE | 8.85
TTCK | 5.62
TTCI | 15.8
LIVW | ≤ 0.25
ATSF | 11.9
AIMF | 0.847
YDSM | ≤ 0.25
ITSF | ≤ 0.25
ATHF | ≤ 0.25
ATSM | 16.9
ATMF | 16
GTSM | 10.6
CTSF | 3.85
PAWP | ≤ 0.25
TTFE | ≤ 0.25
HKLY | ≤ 0.25
TKLY | 16.4
DNLY | ≤ 0.25
AYLY | ≤ 0.25
GNLY | 3.04

Variant | enrichment ratio
KKLY | ≤ 0.25
ANLY | 12
AILY | 1.94
AKLY | 19.7
LENP | ≤ 0.25
YGNS | ≤ 0.25
ELCS | ≤ 0.25
SDHR | ≤ 0.25
RTCY | ≤ 0.25
FQWN | ≤ 0.25
MMYS | ≤ 0.25
KCYS | ≤ 0.25
MCYS | 12.8
STYS | 0.267
QEYS | 37
MEYS | 25.6
QRYS | ≤ 0.25
MLYS | ≤ 0.25
MKYS | ≤ 0.25
LVRD | ≤ 0.25
RKTS | ≤ 0.25

Variant | enrichment ratio
MAFY | 5.02
GGMI | 12.3
NGMI | 0.49
VGMW | ≤ 0.25
NIMI | ≤ 0.25
VGMI | 20.4
LGMS | ≤ 0.25
RGMI | ≤ 0.25
TGMI | 13.2
LGMA | ≤ 0.25
VGMG | ≤ 0.25
LGMI | 12.6
GGMD | ≤ 0.25
DSTD | ≤ 0.25
HLRM | ≤ 0.25
IPWT | ≤ 0.25
WPQK | ≤ 0.25
TMAW | ≤ 0.25
WDLT | ≤ 0.25
GWGM | ≤ 0.25
HMWI | ≤ 0.25
